The text below walks through data of PubChem BioAssay.

Unmarked numbers belong to inactive results. How the calls were made is not given here.

For the assay, the target named is Lethal factor (Bacillus anthracis) (UniProt P15917). Nature of the assay: Lethal factor protease inhibitors, Bacillus anthracis, multiplex microsphere cleavage assay, validation set (AID 588461). The conditions noted are these: flow cytometry, at 10 µM, hits give high values. (In general: In flow cytometry, cells or beads pass a laser one at a time.)
Lethal factor (Bacillus anthracis), sequence (P15917 whole entry, looked up): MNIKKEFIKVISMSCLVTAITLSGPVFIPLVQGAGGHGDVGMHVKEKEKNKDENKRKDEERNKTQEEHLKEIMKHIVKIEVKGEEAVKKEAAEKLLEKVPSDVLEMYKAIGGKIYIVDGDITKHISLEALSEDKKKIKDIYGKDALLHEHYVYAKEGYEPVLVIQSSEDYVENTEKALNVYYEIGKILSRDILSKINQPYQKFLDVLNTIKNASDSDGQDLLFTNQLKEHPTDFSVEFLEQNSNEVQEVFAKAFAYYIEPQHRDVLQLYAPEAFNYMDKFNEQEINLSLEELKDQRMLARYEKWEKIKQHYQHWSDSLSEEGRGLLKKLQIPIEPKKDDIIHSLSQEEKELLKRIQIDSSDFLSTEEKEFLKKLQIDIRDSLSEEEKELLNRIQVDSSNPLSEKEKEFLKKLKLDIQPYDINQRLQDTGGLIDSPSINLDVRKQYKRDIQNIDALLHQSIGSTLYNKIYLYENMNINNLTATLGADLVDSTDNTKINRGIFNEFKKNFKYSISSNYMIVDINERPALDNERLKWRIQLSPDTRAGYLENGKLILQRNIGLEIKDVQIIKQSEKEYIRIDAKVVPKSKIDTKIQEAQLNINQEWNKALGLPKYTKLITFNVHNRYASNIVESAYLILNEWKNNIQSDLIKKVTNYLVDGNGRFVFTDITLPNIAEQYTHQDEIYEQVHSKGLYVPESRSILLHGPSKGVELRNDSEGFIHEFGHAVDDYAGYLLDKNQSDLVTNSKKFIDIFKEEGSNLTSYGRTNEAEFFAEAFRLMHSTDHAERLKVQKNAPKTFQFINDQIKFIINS
What is called inhibition is the change of the read-out against control, counted positive when it falls. With `CCCCCCCCCC(=O)OCC(O)CO` (stereo not drawn), the inhibition was -4.5%.
Then `O=C(NCCO)c1ccc2[nH]c3ccccc3c2c1`, with 5.3%.
In the case of `O=C1CCCCCN1Cc1ccccc1`, the inhibition is -2.7%.
As for `COc1ccc(CNC(=O)C2CCN(C(=O)[C@@H](CC(C)C)NC(=O)OC(C)(C)C)CC2)cc1`, the inhibition is -3.7%.
For `O=C(O)c1cc(-c2ccc3c(c2)OCO3)nc2ccc(Br)cc12`, the inhibition was -2.6%.
For the molecule `CC(=O)Oc1c2occc2cc2ccc(=O)oc12`, the inhibition is -7.3%.
Consider `Cc1cnc(C(=O)NCCc2ccc(S(=O)(=O)NC(=O)NC3CCCCC3)cc2)cn1`, for which the inhibition is -0.1%.
Take `CCS(=O)(=O)CCn1c([N+](=O)[O-])cnc1C`: the inhibition was 3.7%.
With `Nc1ccc(S(N)(=O)=O)cc1N`, the inhibition is -20%.
With `COc1cc2nc(-c3ccccc3)nc(N3CCCC3)c2cc1OC`, the inhibition is -4.3%.
Turning to `CC1(C)CC(C(CC(=O)N2CCCC2)Cc2ccccc2)CCO1` (stereo not drawn), the inhibition is 3.1%.
As for `O=C(O)COc1ccc2occ(C(=O)c3ccccc3)c2c1`, the inhibition was 4.6%.
Then `CC12CCC(C(=O)NCc3ccccn3)(OC1=O)C2(C)C` (stereo not drawn), with 3%.
Take `COc1cc2c(cc1OC)C(c1ccc(-c3cc(Cl)ccc3Cl)o1)=NCC2`: the inhibition was -4.2%.
Then `COc1ccc(CCN2CNc3c(c(=O)n(C)c(=O)n3C)C2)cc1OC`, with 4.8%; and `Nc1ccc(N=Nc2ccccc2)c(N)n1`, with -0.6%.
Take `CCc1cc2c(=O)c(-c3nc(C)cs3)c(CCCC(=O)O)oc2cc1O`: the inhibition is -3.9%.
Then `CCCc1cc(=O)[nH]c(=S)[nH]1`, with 1.8%.
